Reference: PubChem BioAssay AID1159580 (chemical genetic matrix, 2015)
Screen size: about 5,500 compounds; about 2,000 (36%) were called active. Another 18% or so got no clear call; they are omitted. Rule as the data show it: active = normalized growth mostly below about 0.91 (no sharp cut-off); inconclusive = no clear call, values can overlap the other calls; inactive = mostly above about 0.92. Some of the results follow.

Test: chemical genetic growth profiling, strain panel (AID 1159580);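 also: tested at 20 µM; growth read once vehicle control cultures reached saturation at 30 °C; 1 = growth at the plate median or of vehicle wells; lower values mean less growth of the strain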
Conditions: S. cerevisiae deletion strains, growth OD
[1] = locus YDL101C, strain DUN1, active compounds read low
[2] = locus YHR030C, strain SLT2, active compounds read low
[3] = locus YAL013W, strain DEP1, active compounds read low
[4] = locus YBR229C, strain ROT2, active compounds read low
[5] = locus YCL061C, strain MRC1, active compounds read low
[6] = locus YDR150W, strain NUM1, active compounds read low
[7] = locus YEL061C, strain CIN8, active compounds read low
[8] = locus YGR078C, strain PAC10, active compounds read low
[9] = locus YHR087W, strain rtc3, active compounds read low
[10] = locus YJR043C, strain POL32, active compounds read low
[11] = locus YJR075W, strain HOC1, active compounds read low
[12] = locus YLR039C, strain RIC1, active compounds read low
[13] = locus YLR058C, strain SHM2 (second series), active compounds read low
[14] = locus YLR085C, strain ARP6, active compounds read low
[15] = locus YLR262C, strain YPT6, active compounds read low
[16] = locus YML094W, strain GIM5, active compounds read low
[17] = locus YMR219W, strain ESC1, active compounds read low
[18] = locus YMR263W, strain SAP30, active compounds read low
[19] = locus YMR307W, strain GAS1, active compounds read low
[20] = locus YNL153C, strain GIM3, active compounds read low
[21] = locus YNL298W, strain CLA4 (second series), active compounds read low
[22] = locus YNL322C, strain KRE1, active compounds read low
[23] = locus YNR030W, strain Alg12, active compounds read low
[24] = locus YPL055C, strain LGE1, active compounds read low
[25] = locus YPL241C, strain CIN2, active compounds read low
[26] = locus YPR135W, strain CTF4, active compounds read low
[27] = locus YOL006C, strain TOP1, active compounds read low

Measured: normalized growth

Cc1c2c(=O)[nH]ncc2c(-c2ccccc2)n1-c1ccc([N+](=O)[O-])cc1
inactive: locus YAR019C, strain CDC15, active compounds read low 0.99 | locus YBL105C, strain PKC1, active compounds read low 0.999 | locus YBR135W, strain CKS1, active compounds read low 0.998 | locus YBR136W, strain MEC1, active compounds read low 0.993 | locus YBR160W, strain CDC28, active compounds read low 0.99 | locus YDL017W, strain CDC7, active compounds read low 0.999 | locus YDL028C, strain MPS1, active compounds read low 0.987 | [1] 0.991 | locus YDL108W, strain KIN28, active compounds read low 0.989 | locus YDL132W, strain cdc53, active compounds read low 0.991 | locus YDL214C, strain PRR2, active compounds read low 0.953 | locus YDR052C, strain DBF4, active compounds read low 1 | locus YDR054C, strain cdc34, active compounds read low 1 | locus YDR226W, strain ADK1, active compounds read low 0.991 | locus YDR477W, strain SNF1, active compounds read low 0.925 | locus YER123W, strain YCK3, active compounds read low 0.958 | locus YER133W, strain GLC7, active compounds read low 0.946 | locus YFL009W, strain cdc4, active compounds read low 0.975 | locus YFL029C, strain CAK1, active compounds read low 0.977 | locus YFR003C, strain YPI1, active compounds read low 0.99 | locus YFR019W, strain FAB1, active compounds read low 0.95 | locus YFR028C, strain CDC14, active compounds read low 0.978 | locus YGR040W, strain KSS1, active compounds read low 0.939 | locus YGR052W, strain FMP48, active compounds read low 1.01 | locus YGR092W, strain DBF2, active compounds read low 1 | locus YHR079C, strain IRE1, active compounds read low 0.994 | locus YHR082C, strain KSP1, active compounds read low 1.01 | locus YHR205W, strain SCH9, active compounds read low 0.937 | locus YIL147C, strain SLN1, active compounds read low 0.993 | locus YJL095W, strain BCK1, active compounds read low 0.903 | locus YJL128C, strain PBS2, active compounds read low 0.988 | locus YJL157C, strain FAR1, active compounds read low 0.971 | locus YJR016C, strain ILV3, active compounds read low 0.986 | locus YJR066W, strain TOR1 (second series), active compounds read low 0.928 | locus YJR066W, strain TOR1, active compounds read low 0.954 | locus YKL048C, strain ELM1, active compounds read low 0.94 | locus YKL067W, strain YNK1, active compounds read low 0.935 | locus YKL101W, strain HSL1, active compounds read low 0.968 | locus YKL193C, strain SDS22, active compounds read low 0.996 | locus YKL203C, strain TOR2, active compounds read low 1.03 | locus YLR113W, strain HOG1, active compounds read low 0.871 | locus YLR133W, strain CKI1, active compounds read low 0.975 | locus YLR403W, strain SFP1, active compounds read low 0.963 | locus YML070W, strain DAK1, active compounds read low 0.93 | locus YMR001C, strain CDC5, active compounds read low 0.989 | locus YMR205C, strain PFK2 (second series), active compounds read low 0.956 | locus YMR277W, strain FCP1, active compounds read low 0.979 | locus YNL006W, strain LST8, active compounds read low 0.983 | locus YNL020C, strain ARK1, active compounds read low 0.975 | locus YNL161W, strain CBK1, active compounds read low 0.998 | locus YNL183C, strain NPR1, active compounds read low 1.03 | locus YNL207W, strain RIO2, active compounds read low 1 | locus YNL222W, strain SSU72, active compounds read low 0.98 | locus YNL307C, strain MCK1 (second series), active compounds read low 0.949 | locus YOL078W, strain AVO1, active compounds read low 0.995 | locus YOL136C, strain PFK27, active compounds read low 0.938 | locus YOR061W, strain CKA2, active compounds read low 0.955 | locus YOR119C, strain RIO1, active compounds read low 0.975 | locus YOR231W, strain MKK1, active compounds read low 0.936 | locus YOR329C, strain SCD5, active compounds read low 0.993 | locus YPL031C, strain PHO85, active compounds read low 0.941 | locus YPL153C, strain RAD53, active compounds read low 0.939 | locus YPL204W, strain HRR25, active compounds read low 0.933 | locus YPL209C, strain IPL1, active compounds read low 1 | locus YPL256C, strain CLN2, active compounds read low 0.931 | locus YPR025C, strain CCL1, active compounds read low 0.988 | locus YPR106W, strain ISR1, active compounds read low 1.01 | locus YPR111W, strain DBF20, active compounds read low 1 | strain NNK1, active compounds read low 1.01 | strain TSCII, active compounds read low 0.987
active: [2] 0.812

Cc1[nH]ncc1-c1ccccc1
inactive: [3] 1 | [4] 0.978 | [5] 0.973 | [1] 0.979 | [6] 1.01 | [7] 0.986 | [8] 0.998 | locus YGR229C, strain SMI1, active compounds read low 0.999 | [2] 0.981 | [9] 1.02 | locus YJL187C, strain SWE1, active compounds read low 0.983 | [10] 0.984 | [11] 1.02 | [12] 0.873 | [13] 0.986 | [14] 0.994 | [15] 0.896 | [16] 0.974 | [17] 0.995 | [18] 0.967 | [19] 0.933 | locus YNL128W, strain TEP1, active compounds read low 0.993 | [20] 0.961 | [21] 0.98 | [22] 1.01 | [23] 0.991 | [24] 1.07 | [25] 0.986 | [26] 0.921

COc1ccc(NS(=O)(=O)c2c(C)noc2C)cc1
inactive: [3] 1.03 | [4] 1.02 | [5] 1 | [1] 1.02 | [6] 0.995 | [7] 1.03 | [8] 1.04 | [2] 1.06 | [9] 1.02 | [10] 0.995 | [11] 1.02 | locus YKL190W, strain CNB1, active compounds read low 1 | [12] 1.02 | [13] 1 | [14] 1.02 | [15] 1.01 | [16] 1.07 | [17] 0.996 | [18] 0.993 | [19] 0.941 | [20] 1.02 | [21] 1.02 | [22] 1.01 | [23] 1.04 | [27] 1.03 | [24] 1.06 | [25] 0.911 | [26] 1.02

CCn1nc(C)c(Br)c1-c1nc(-c2ccc(C(F)(F)F)cc2)no1
inactive: [3] 1 | [4] 0.999 | [1] 1.02 | [6] 0.902 | [7] 1.01 | [8] 1.01 | [2] 1.08 | [9] 1 | [10] 1.01 | [11] 1 | [12] 0.982 | [13] 1.01 | [14] 1.14 | [15] 1.03 | [16] 1.03 | [17] 0.999 | [18] 1.02 | [19] 1.15 | [20] 0.985 | [21] 1.04 | [22] 1.01 | [23] 1.02 | [27] 1.14 | [24] 0.914 | [25] 0.981 | [26] 1.02
